Key:
Experiment in all cases: log2 ratio of Biotin-Ahx-Ub-VS probe labelling (fragment/DMSO); higher = less target engagement (more negative = stronger competition), active = hit call of the paper (q ≤ 0.05, log2 ratio ≤ -1)
Conditions in all cases: compound concentration: 200 uM; treatment time: 3 h
OTUD6B = biological target: T1, OTUD6B (UniProt Q8N6M0)
T1 sequence (whole entry): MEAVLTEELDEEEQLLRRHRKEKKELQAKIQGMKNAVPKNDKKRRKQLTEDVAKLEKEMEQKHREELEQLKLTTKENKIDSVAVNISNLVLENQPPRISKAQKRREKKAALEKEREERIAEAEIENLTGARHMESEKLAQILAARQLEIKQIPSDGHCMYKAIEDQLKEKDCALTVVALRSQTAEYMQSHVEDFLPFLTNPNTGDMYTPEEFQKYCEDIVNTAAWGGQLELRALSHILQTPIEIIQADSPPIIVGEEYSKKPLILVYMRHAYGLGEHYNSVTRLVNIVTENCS
In short: (§1)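 Global-median-normalised Spectronaut label-free quantities were compared by unpaired t-test, and values are average log2 ratios of fragment over vehicle. Only proteins with ≥2 unique peptides were used. HEK293T lysate (495 µg per sample) was treated in triplicate with fragment at 200 µM or vehicle for 3 h and then with Biotin-Ahx-Ub-VS at 0.5 µM final for 1 h. Labelled DUBs were then NeutrAvidin-enriched, digested with LysC and trypsin, and run by diaPASEF LC-MS/MS.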

OTUD7B = biological target: T2, OTUD7B (UniProt Q6GQQ9)
T2 sequence (whole entry): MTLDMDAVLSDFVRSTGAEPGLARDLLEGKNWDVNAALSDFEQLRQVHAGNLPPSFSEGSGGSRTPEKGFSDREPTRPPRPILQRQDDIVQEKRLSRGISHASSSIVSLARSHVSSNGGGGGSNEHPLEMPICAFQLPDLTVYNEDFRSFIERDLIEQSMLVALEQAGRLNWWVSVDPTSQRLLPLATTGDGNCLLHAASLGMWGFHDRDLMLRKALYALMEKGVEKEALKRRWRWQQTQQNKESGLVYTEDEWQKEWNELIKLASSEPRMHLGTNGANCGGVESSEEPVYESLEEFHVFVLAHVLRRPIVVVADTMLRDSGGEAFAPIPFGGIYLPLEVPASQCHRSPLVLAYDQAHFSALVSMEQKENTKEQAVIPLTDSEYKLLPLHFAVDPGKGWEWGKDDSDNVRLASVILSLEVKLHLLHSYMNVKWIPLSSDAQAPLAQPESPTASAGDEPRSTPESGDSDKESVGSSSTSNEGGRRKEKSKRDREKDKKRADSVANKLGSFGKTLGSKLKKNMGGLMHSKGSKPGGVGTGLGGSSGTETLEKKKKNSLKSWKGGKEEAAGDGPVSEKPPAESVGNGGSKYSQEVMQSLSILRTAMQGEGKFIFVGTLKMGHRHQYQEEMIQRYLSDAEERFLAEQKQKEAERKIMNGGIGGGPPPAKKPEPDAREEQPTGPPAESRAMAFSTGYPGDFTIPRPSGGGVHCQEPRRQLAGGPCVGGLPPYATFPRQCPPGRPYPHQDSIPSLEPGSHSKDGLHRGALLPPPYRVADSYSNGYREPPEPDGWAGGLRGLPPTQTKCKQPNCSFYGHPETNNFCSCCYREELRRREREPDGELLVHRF
In short: as §1

PRPF8 = PRPF8 (UniProt Q6P2Q9)
In short: as §1

PSMD7 = biological target: T3, PSMD7 (UniProt P51665)
T3 sequence (whole entry): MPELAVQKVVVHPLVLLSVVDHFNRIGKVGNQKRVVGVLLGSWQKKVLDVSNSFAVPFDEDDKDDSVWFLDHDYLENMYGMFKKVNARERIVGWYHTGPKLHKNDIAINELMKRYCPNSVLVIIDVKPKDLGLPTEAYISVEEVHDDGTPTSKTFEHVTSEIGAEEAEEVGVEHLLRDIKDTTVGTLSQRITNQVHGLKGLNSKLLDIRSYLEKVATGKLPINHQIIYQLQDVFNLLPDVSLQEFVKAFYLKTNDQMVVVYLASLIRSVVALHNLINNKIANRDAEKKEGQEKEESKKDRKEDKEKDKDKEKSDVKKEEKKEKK
In short: as §1

UCHL1 = UCHL1 (UniProt P09936)
In short: as §1

UCHL3 = biological target: T4, UCHL3 (UniProt P15374)
T4 sequence (whole entry): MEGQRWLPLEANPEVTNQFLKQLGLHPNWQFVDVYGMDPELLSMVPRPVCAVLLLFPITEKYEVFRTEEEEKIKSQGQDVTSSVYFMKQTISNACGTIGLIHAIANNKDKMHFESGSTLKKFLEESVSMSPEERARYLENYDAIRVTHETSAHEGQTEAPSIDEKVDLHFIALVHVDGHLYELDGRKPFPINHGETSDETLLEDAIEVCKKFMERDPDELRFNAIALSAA
In short: as §1

UCHL5 = biological target: T5, UCHL5 (UniProt Q9Y5K5)
T5 sequence (whole entry): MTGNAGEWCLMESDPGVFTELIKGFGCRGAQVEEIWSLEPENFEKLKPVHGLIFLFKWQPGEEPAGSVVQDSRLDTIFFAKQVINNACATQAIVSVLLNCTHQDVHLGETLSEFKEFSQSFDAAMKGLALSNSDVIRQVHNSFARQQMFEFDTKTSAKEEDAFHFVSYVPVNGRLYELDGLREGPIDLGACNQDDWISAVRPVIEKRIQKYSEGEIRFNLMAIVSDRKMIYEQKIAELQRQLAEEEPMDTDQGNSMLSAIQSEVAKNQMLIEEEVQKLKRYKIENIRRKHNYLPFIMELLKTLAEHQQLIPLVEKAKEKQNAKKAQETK
In short: as §1

USP10 = USP10 (UniProt Q14694)
In short: as §1

USP15 = biological target: T6, USP15 (UniProt Q9Y4E8)
T6 sequence (whole entry): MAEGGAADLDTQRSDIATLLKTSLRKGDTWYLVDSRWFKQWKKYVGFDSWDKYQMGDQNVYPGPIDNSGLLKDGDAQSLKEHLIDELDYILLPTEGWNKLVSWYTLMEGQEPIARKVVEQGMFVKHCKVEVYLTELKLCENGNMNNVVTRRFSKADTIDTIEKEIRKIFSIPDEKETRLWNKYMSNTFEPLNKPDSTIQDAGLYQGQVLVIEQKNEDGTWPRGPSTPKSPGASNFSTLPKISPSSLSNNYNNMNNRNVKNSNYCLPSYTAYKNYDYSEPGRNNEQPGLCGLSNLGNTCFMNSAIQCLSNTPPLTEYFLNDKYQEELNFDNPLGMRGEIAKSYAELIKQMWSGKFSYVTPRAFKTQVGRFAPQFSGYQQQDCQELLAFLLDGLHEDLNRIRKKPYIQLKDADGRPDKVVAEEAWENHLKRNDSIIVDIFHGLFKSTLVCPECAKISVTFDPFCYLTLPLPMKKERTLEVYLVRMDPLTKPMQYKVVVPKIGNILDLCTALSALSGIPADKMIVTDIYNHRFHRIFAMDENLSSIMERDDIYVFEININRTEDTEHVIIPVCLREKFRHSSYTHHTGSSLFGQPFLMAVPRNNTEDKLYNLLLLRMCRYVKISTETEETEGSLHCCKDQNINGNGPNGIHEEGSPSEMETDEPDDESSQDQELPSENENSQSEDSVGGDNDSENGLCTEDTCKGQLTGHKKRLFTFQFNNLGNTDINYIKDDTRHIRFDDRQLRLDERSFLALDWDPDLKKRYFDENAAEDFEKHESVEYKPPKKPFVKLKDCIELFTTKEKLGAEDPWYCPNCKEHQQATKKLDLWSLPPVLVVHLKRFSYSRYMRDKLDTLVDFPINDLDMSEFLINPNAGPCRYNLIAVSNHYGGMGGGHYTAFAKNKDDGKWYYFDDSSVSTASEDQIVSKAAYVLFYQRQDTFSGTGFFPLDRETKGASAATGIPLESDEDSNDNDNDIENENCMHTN
In short: as §1

USP16 = USP16 (UniProt Q9Y5T5)
In short: as §1

Measured: log2 ratio of Biotin-Ahx-Ub-VS probe labelling

UCHL1, sequence (P09936 whole entry, looked up): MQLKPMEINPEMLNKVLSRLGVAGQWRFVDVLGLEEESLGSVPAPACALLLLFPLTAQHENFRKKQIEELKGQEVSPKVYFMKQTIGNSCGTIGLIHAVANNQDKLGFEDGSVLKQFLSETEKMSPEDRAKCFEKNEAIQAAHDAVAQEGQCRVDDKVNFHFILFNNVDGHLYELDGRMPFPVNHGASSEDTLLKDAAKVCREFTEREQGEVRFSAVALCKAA
USP10, sequence (Q14694 whole entry): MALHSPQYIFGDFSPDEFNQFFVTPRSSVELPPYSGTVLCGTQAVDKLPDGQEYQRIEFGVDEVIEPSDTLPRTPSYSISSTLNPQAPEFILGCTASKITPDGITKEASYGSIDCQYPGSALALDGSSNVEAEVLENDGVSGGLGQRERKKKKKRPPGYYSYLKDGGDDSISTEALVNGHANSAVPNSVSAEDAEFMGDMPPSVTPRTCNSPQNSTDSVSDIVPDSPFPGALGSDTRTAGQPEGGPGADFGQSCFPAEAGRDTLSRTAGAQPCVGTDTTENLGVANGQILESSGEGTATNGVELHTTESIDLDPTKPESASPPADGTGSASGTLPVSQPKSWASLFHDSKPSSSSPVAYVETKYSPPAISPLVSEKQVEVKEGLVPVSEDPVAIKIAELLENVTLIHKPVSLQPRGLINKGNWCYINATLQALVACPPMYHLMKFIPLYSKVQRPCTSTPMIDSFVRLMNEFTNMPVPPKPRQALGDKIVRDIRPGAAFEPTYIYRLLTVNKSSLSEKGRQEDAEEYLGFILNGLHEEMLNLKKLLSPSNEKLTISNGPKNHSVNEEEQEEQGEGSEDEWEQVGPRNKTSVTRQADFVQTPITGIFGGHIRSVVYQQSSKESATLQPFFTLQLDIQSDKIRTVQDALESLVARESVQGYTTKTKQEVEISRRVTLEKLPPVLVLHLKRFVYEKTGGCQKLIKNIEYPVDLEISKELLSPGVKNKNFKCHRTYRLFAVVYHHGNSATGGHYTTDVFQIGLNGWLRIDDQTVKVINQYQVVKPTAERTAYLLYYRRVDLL
USP16, sequence (Q9Y5T5 whole entry, looked up): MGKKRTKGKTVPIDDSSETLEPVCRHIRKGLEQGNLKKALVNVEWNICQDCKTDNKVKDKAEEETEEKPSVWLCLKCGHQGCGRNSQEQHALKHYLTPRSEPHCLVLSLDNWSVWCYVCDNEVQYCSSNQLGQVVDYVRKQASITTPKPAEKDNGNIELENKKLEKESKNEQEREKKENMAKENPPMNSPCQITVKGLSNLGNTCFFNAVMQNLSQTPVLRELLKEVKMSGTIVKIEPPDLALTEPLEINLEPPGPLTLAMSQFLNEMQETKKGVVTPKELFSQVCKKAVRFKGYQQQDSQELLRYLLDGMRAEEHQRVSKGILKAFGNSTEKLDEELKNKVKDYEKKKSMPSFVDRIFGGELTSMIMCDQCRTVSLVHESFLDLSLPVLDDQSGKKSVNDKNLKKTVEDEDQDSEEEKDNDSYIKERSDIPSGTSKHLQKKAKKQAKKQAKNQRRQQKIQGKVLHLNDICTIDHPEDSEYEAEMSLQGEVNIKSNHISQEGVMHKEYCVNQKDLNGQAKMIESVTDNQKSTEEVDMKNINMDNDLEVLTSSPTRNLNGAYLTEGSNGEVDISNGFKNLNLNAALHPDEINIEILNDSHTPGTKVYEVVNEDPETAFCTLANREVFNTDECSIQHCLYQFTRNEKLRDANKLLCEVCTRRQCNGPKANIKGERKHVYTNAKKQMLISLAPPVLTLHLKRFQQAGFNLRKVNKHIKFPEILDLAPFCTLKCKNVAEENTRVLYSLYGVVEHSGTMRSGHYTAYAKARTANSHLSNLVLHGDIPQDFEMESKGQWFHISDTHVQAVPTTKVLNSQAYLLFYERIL

Cc1ncc2c(n1)CCN(C(=O)CCl)C2
inactive: OTUD6B -0.152 | OTUD7B -0.47 | PRPF8 0.0188 | PSMD7 0.0625 | UCHL1 -0.771 | UCHL3 0.268 | UCHL5 0.0568 | USP10 -0.242 | USP15 -0.636 | USP16 -0.136
